# From the OligoGym collection
# How the values were obtained:
# Assay in all cases: pooled miR-30 sensor sort-seq; sequence = guide strand
# Conditions in all cases: shRNA
# CTSH = target: CTSH
# CUZD1 = target: CUZD1
# CWF19L2 = target: CWF19L2
# CXCL1 = target: CXCL1
# CYLC1 = target: CYLC1
# DCPS = target: DCPS
# DENND3 = target: DENND3
# DEXI = target: DEXI
# DEK = target: DEK
# DEF6 = target: DEF6
# Further: reference of the scale not given here.
sequence,measurement,setting,value
TTTGGTGGCTGAGCAATTCTGA,sensor-assay potency score (higher = more potent),CTSH,-0.218
TTCTATACATCATGAAGTCCTG,sensor-assay potency score (higher = more potent),CTSH,-0.782
TTTAGTTGCAAGTTATTCCCAT,sensor-assay potency score (higher = more potent),CUZD1,0.389
TTGTATTACATCATCTTCTGTT,sensor-assay potency score (higher = more potent),CUZD1,0.486
AAGGACAGCATCTTTCCGGTTG,sensor-assay potency score (higher = more potent),CTSH,0.018
TTTTATGGCAGGAAGTACTGGA,sensor-assay potency score (higher = more potent),CTSH,0.401
TTGATTAGGTCGTAGGTTGGAG,sensor-assay potency score (higher = more potent),CUZD1,0.0207
TTAGCCAGCTTAATCCACCATC,sensor-assay potency score (higher = more potent),CWF19L2,0.0576
TTAGTAATCGATGACACACTAC,sensor-assay potency score (higher = more potent),CWF19L2,-0.494
TAACTATGGGGGATGCAGGATT,sensor-assay potency score (higher = more potent),CXCL1,-1.31
TTCTCTTCTACTATTTGCTTGG,sensor-assay potency score (higher = more potent),CYLC1,-0.0318
TTGAATCTTTCTTAGCATCCTT,sensor-assay potency score (higher = more potent),CYLC1,-0.0997
TTCTGCAGGTGTTTCTCTGTGG,sensor-assay potency score (higher = more potent),DCPS,0.117
TATTTATCAGAACTAAACCGTC,sensor-assay potency score (higher = more potent),DENND3,-0.811
TCAAAGACGTCGAGCTCCGAGT,sensor-assay potency score (higher = more potent),DEXI,-0.796
TAACCTGAAATGAAGGAGCGAG,sensor-assay potency score (higher = more potent),DEXI,-0.355
TAGATGACGGAGTCTTCCGAGC,sensor-assay potency score (higher = more potent),DENND3,-1.16
TAGATTTCTAAGTTCATCGGTT,sensor-assay potency score (higher = more potent),DEK,0.499
TTGTAGAAATCTTTGAATGTTT,sensor-assay potency score (higher = more potent),DENND3,-1.03
TAGAGGGCAGCAGCGGCGGCGG,sensor-assay potency score (higher = more potent),DEXI,-1.83
TAACGTGGCACTCACCAGCATG,sensor-assay potency score (higher = more potent),DEXI,-1.35
TGACCGGACGCTTATCTCCAGG,sensor-assay potency score (higher = more potent),DEF6,-1.34
TTTGGAACTGTTTTGATTCTTC,sensor-assay potency score (higher = more potent),DEK,0.827
TTGTCCAGGATGTACTTGTTGA,sensor-assay potency score (higher = more potent),DEF6,-0.794
TCTTCCAGCAGTCTGGTCTGAG,sensor-assay potency score (higher = more potent),DEF6,-0.41
TTGAACACGGTCACCTTGCCTT,sensor-assay potency score (higher = more potent),DENND3,-0.0431
TTGGACTTAGAAGCATTCCATT,sensor-assay potency score (higher = more potent),DENND3,-1.49
TTTAACTCTTCATCTGTAGGGG,sensor-assay potency score (higher = more potent),DEK,0.332
TCAAACAGGAACCTCTCTGTTG,sensor-assay potency score (higher = more potent),DEXI,-0.754
TTATTGTTTCCTTTAACTCTTC,sensor-assay potency score (higher = more potent),DEK,-0.171
TATCAGAACTAAACCGTCGGCT,sensor-assay potency score (higher = more potent),DENND3,0.0696
TTGAAGAGGCACCAGAGGCGGA,sensor-assay potency score (higher = more potent),DEF6,-1.08
TTATCAGAACTAAACCGTCGGC,sensor-assay potency score (higher = more potent),DENND3,-0.359
TTCTTCATCTCGCCGAGCTTTC,sensor-assay potency score (higher = more potent),DEF6,-1.29
ATCATCTGAAGACTCTTCCTTG,sensor-assay potency score (higher = more potent),DEK,-0.474
TTAACTCTTCATCTGTAGGGGG,sensor-assay potency score (higher = more potent),DEK,0.319
TAGTACAGGATCAGCACATTGA,sensor-assay potency score (higher = more potent),DEXI,-0.394
TAACTCTTCATCTGTAGGGGGT,sensor-assay potency score (higher = more potent),DEK,0.328
TTTCCTTTAACTCTTCATCTGT,sensor-assay potency score (higher = more potent),DEK,0.131
TAAATGATTCTTTACATCCCTG,sensor-assay potency score (higher = more potent),DENND3,-0.0961
TAGTTCACTATTTACACCTGAT,sensor-assay potency score (higher = more potent),DEK,-0.118
TAGAGCAGCACGTCCACCGCTT,sensor-assay potency score (higher = more potent),DENND3,0.371
